# Experimental data as given in PubChem BioAssay.
# Active and inactive are the calls of the source.
# Tests used:
# [1] = E. coli DRC41 culture turbidity changes, primary screen, E. coli filamentation inducer project, strain DRC41, OD650, 48 h (AID 1152);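 also: E. coli MC1000 strain DRC41 lacking acrAB efflux pump and sulA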; conditions: E. coli DRC41 (acrAB sulA), higher = more signal, called active from +8 up or from −8 down
# [2] = small-molecule binders of probe aLefty1, primary screen, biochemical, small-molecule microarray, 635/667 nm fluorescence (AID 1153); conditions: higher = more signal;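 also: score merges spot fluorescence with signal-to-noise ratio from the scanned slide images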
# [3] = PSAC antagonists in infected red cells, primary screen, cell-based, P. falciparum Indochina, OD700, 1 h (AID 1154); conditions: P. falciparum Indochina infected RBC osmotic lysis, higher = more signal, called active from +8 up or from −8 down
# [4] = PSAC antagonists in infected red cells, primary screen, cell-based, P. falciparum Indochina, OD700, 2 h (AID 1155);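 also: lysis reports solute entry through the parasite surface anion channel PSAC; channel blockers reduce lysis of infected cells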; conditions: P. falciparum Indochina infected erythrocytes, osmotic lysis OD700; higher = more signal, called active from +8 up or from −8 down
# [5] = osmotic lysis modulators in infected erythrocytes, primary screen, PSAC antagonist project, cell-based, P. falciparum Indochina, OD700, 3 h (AID 1156); conditions: higher = more signal, called active from +8 up or from −8 down
# [6] = PSAC antagonists in infected red cells, primary screen, cell-based, P. falciparum Indochina, OD700, 18 h (AID 1157); conditions: P. falciparum Indochina infected erythrocytes, osmotic lysis OD700, 18 h; higher = more signal, called active from +8 up or from −8 down
# [7] = modulators of S6 phosphorylation in cells, primary screen, cell-based, A549, cytoblot, luminescence, serum-stimulated (AID 1158); conditions: A549 phospho-S6 cytoblot, 5 h, higher = more signal;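 also: serum-stimulated A549 lung adenocarcinoma cells; signal is phosphorylated S6 detected by cytoblot immunostaining with HRP secondary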
# [8] = biological target: NADPH oxidase 2 (Homo sapiens) (UniProt P04839); test: NOX2-dependent H2O2 signal modulators, primary screen, NOX inhibitor project, cell-based, HEK293-NOX2, PMA-stimulated, Amplex Red fluorescence (AID 1159); conditions: 45 min, higher = more signal, called active from +8 up or from −8 down; also: test concentration not given here
# [9] = biological target: NADPH oxidase 4 (Homo sapiens) (UniProt Q9NPH5); test: NOX4-dependent H2O2 signal modulators, primary screen, NOX inhibitor project, cell-based, HEK293-NOX4, tetracycline-induced, Amplex Red fluorescence (AID 1160); conditions: 45 min, higher = more signal, called active from +8 up or from −8 down
# [10] = biological target: NADPH oxidase 5 (Homo sapiens) (UniProt Q96PH1); test: NOX5-dependent H2O2 signal modulators, primary screen, NOX inhibitor project, cell-based, HEK293-NOX5, Amplex Red fluorescence (AID 1161); conditions: HEK293-NOX5, ionomycin, 45 min, higher = more signal
# Chain of NADPH oxidase 5 (Homo sapiens) (Q96PH1 whole entry, looked up): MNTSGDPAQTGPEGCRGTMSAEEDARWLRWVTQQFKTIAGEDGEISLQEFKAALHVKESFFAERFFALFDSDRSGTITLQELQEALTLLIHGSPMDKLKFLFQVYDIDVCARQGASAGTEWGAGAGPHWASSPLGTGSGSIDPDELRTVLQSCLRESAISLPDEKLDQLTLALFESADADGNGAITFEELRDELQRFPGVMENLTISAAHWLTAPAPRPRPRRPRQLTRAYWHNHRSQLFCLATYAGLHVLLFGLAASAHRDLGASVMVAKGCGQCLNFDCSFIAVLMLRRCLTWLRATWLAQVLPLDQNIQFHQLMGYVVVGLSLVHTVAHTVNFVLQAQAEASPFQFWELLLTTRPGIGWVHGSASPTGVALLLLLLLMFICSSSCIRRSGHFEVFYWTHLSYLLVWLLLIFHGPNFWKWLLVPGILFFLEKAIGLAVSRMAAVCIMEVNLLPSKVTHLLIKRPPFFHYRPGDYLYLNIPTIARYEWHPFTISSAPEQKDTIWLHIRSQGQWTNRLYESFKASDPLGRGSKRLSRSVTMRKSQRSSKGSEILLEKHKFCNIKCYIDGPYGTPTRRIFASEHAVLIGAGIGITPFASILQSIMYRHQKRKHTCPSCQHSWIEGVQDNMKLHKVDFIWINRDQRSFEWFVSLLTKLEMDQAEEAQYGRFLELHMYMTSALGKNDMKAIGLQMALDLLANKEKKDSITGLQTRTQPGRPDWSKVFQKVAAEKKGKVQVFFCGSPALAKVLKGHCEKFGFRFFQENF
# Chain of NADPH oxidase 4 (Homo sapiens) (Q9NPH5 whole entry, looked up): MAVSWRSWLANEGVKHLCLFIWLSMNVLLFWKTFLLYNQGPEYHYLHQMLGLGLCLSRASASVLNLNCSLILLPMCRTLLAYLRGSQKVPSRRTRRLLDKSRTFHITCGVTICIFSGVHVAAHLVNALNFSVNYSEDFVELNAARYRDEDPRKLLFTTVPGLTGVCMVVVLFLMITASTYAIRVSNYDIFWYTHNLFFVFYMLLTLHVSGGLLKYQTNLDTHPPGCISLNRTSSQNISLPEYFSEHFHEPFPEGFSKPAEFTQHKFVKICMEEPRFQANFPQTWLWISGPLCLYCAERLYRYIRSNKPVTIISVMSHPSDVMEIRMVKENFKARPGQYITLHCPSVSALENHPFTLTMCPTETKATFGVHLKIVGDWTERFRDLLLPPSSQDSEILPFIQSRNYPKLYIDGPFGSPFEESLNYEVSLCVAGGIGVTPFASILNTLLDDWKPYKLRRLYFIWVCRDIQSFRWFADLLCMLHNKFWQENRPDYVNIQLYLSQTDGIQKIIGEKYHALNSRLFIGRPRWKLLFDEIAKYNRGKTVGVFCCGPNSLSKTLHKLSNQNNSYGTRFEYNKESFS
# Chain of NADPH oxidase 2 (Homo sapiens) (P04839 whole entry, looked up): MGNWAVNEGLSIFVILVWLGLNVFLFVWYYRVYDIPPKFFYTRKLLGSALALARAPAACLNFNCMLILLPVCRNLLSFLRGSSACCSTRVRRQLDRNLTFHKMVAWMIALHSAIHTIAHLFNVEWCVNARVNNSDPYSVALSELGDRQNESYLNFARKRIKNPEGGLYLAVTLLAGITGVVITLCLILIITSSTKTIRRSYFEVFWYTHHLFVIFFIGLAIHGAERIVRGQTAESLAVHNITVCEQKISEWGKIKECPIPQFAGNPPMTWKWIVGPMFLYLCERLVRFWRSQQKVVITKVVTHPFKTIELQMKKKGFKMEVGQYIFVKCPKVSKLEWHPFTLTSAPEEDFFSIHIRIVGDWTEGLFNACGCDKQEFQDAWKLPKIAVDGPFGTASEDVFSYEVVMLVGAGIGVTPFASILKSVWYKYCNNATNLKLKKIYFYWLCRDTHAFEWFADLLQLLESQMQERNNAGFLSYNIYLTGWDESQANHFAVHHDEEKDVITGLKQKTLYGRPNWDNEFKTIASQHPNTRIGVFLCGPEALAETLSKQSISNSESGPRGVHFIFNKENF
SMILES,z-score [1],composite z-score [2],z-score [3],z-score [4],z-score [5],z-score [6],z-score [7],z-score [8],z-score [9],z-score [10]
[N-]=[N+]=NCc1ccccc1C[C@@]1(C(=O)N2CCOCC2)N=C(c2ccc(OCCCO)cc2)O[C@@H]1c1ccccc1,0.083 (inactive),0.276,27 (active),17.1 (active),2.37 (inactive),0.889 (inactive),2.41,-4.45 (inactive),-1.12 (inactive),-2.14
O=C1O[C@H](c2ccccc2)[C@H](c2ccccc2)N2[C@H]1[C@@H](C(=O)Nc1nc3ccccc3s1)[C@]1(C(=O)Nc3ccc(C#CCCO)cc31)[C@H]2c1ccc(O)cc1,-0.742 (inactive),0.026,0.402 (inactive),1.05 (inactive),-5.42 (inactive),1.23 (inactive),-0.263,1.08 (inactive),0.38 (inactive),-0.901
CN(C)CCCNC(=O)[C@@]1(C)c2ccccc2C(=O)N(Cc2ccccc2)[C@H]1c1ccc(CO)cc1,-0.074 (inactive),-0.146,2.17 (inactive),0.426 (inactive),1.32 (inactive),0.377 (inactive),-0.142,0.42 (inactive),-1.25 (inactive),0.6
COC(=O)c1c(CC[C@@H](CO)NC(=O)N[C@H](Cn2cc(C3(O)CCCCC3)nn2)C(C)C)oc(C(C)=O)c1C(=O)OC,1.51 (inactive),0.102,1.45 (inactive),-0.141 (inactive),1.02 (inactive),-0.152 (inactive),2.22,-3.25 (inactive),-0.839 (inactive),0.655
CC(C)[Si](C#CCCCC#N)(O[C@H](c1ccccc1)c1cn([C@H](CO)Cc2ccccc2)nn1)C(C)C,1.72 (inactive),-0.187,1.31 (inactive),0.4 (inactive),-0.138 (inactive),0.0616 (inactive),-0.013,-0.777 (inactive),0.789 (inactive),0.317
C=C(/C(=C/C[C@H](OC(=O)c1ccncc1)c1ccc(CO)o1)c1cc(C(=O)OC)ccc1OC)C(C)C,-0.23 (inactive),0.0187,3.3 (inactive),0.365 (inactive),1.25 (inactive),0.136 (inactive),-0.578,-1.06 (inactive),-0.154 (inactive),-0.6
CCCCN1CC=CC23O[C@@H]4/C=C\CCC(C)OC(=O)C4[C@H]2C(=O)N(C(CO)C(C)C)[C@@H]3C1=O (stereo not given in full),-0.0695 (inactive),0.13,1.65 (inactive),-0.361 (inactive),0.826 (inactive),0.406 (inactive),1.81,1.4 (inactive),-0.506 (inactive),2.14
COCCCNC(=O)[C@]1(CCS(=O)(=O)c2ccccc2)N=C(c2ccc(OCCCO)cc2)O[C@@H]1c1ccccc1N=[N+]=[N-],0.308 (inactive),-0.0087,29.8 (active),28.1 (active),1.67 (inactive),2.02 (inactive),0.737,0.867 (inactive),0.235 (inactive),-0.901
CCOC(=O)C[C@H]1[C@H](OC(=O)Cc2ccc3c(c2)OCO3)[C@@H](NC(=O)Cc2ccc(OC)cc2)c2cc(OCCCO)ccc2N1C(=O)c1ccc2ccccc2n1,2.96 (inactive),0.0889,3.63 (inactive),-0.486 (inactive),-1.03 (inactive),-1.01 (inactive),1.29,-1.03 (inactive),1.04 (inactive),1.05
C=CCOC(=O)[C@H]1[C@@H]2C(=O)O[C@@H](c3ccccc3)[C@@H](c3ccccc3)N2[C@@H](c2ccc(OCCOC(=O)[C@@H]3C[C@@H]4C(=O)N[C@@H](CCCCN(C)C)C(=O)N4[C@@H]3c3ccc(O)cc3)cc2)[C@]12C(=O)Nc1ccccc12,-1.53 (inactive),-0.0873,0.0625 (inactive),0.249 (inactive),3.35 (inactive),0.251 (inactive),-0.444,2.51 (inactive),0.874 (inactive),0.391
COC(=O)[C@@]1(Cc2ccccc2)[C@H]2c3cc(C(=O)N(C)C)n(CCN4CNCC4=O)c3C[C@H]2CN1C(=O)c1ccccc1,-0.65 (inactive),0.673,0.274 (inactive),0.759 (inactive),0.307 (inactive),0.789 (inactive),-0.646,0.61 (inactive),0.554 (inactive),0.0884
O=C1OCCC=C[C@H]2OC34C=CCN(Cn5nnc6ccccc65)C(=O)[C@H]3N(CCCCCCO)C(=O)[C@@H]4C12 (stereo not given in full),-0.051 (inactive),-0.81,0.987 (inactive),1.02 (inactive),0.946 (inactive),0.748 (inactive),0.916,0.94 (inactive),-0.201 (inactive),2.2
C=CCOC(=O)[C@H]1[C@@H]2C(=O)O[C@@H](c3ccccc3)[C@@H](c3ccccc3)N2[C@@H](c2ccc(OCCOC(=O)[C@H]3C[C@H]4C(=O)N[C@@H](CCCCNC(C)=O)C(=O)N4[C@H]3c3ccc(O)cc3)cc2)[C@]12C(=O)Nc1ccccc12,3.24 (inactive),0.026,1.59 (inactive),0.512 (inactive),-0.821 (inactive),-0.927 (inactive),1.4,1.89 (inactive),1.44 (inactive),1.04
Cc1ccc(S[C@]2(C(=O)NCCCN(C)C)CC(=O)N(C3CCCCC3)[C@@H]2c2ccc(CO)cc2)cc1,0.344 (inactive),0.199,4.64 (inactive),0.695 (inactive),2.17 (inactive),0.819 (inactive),-0.358,-2.24 (inactive),-2.06 (inactive),-1.4
O=C(N1CCCCC1)[C@@]1(CCS(=O)(=O)c2ccccc2)COC(c2ccc(OCCCO)cc2)=N1,0.641 (inactive),0.457,27.3 (active),21.1 (active),2.47 (inactive),2.93 (inactive),-0.436,-1.53 (inactive),0.675 (inactive),0.885
C=C(C)[C@@H]1CC=C(C(O)C2C=CC3C(=O)N(c4ccccc4)C(=O)C3N2Nc2ccccc2F)CC1 (stereo not given in full),-1.79 (inactive),0.744,0.19 (inactive),1.01 (inactive),0.039 (inactive),1.1 (inactive),-1.23,0.032 (inactive),-1.64 (inactive),-2.14
COCCOC(=O)N1C(=O)[C@@]2(c3cc(C#Cc4ccc(OC)cc4)ccc31)[C@H](c1ccc(O)cc1)N1[C@H](c3ccccc3)[C@H](c3ccccc3)OC(=O)[C@H]1[C@@H]2C(=O)N1CCCCCCC1,-0.329 (inactive),2.12,0.0963 (inactive),0.0379 (inactive),-1.3 (inactive),-0.0483 (inactive),-0.307,0.877 (inactive),0.482 (inactive),0.391
[N-]=[N+]=NCc1ccccc1C[C@]1(C(N)=O)N=C(c2ccc(OCCCO)cc2)O[C@H]1c1ccccc1,1.06 (inactive),-0.227,21 (active),3.55 (inactive),0.0533 (inactive),0.913 (inactive),0.349,-3.27 (inactive),-0.839 (inactive),-1.95
Cc1ccc(S[C@]2(C(=O)NCC(F)(F)F)CC(=O)N(C3CCCCC3)[C@@H]2c2ccc(CO)cc2I)cc1,0.439 (inactive),-0.0879,4.35 (inactive),1.29 (inactive),-0.178 (inactive),0.524 (inactive),-0.283,1.04 (inactive),0.661 (inactive),2.07
COc1cc(OC)c(C(O)C2C=CC3C(=O)N(C)C(=O)C3N2NC(=O)OC(C)(C)C)cc1Br (stereo not given),-0.36 (inactive),0.524,1.24 (inactive),1.18 (inactive),-0.285 (inactive),1.07 (inactive),-0.92,0.224 (inactive),-3.59 (inactive),0.576
COc1ccccc1CN1C(=O)c2ccccc2[C@](Cc2ccccc2I)(C(=O)NCC(F)(F)F)[C@@H]1c1ccc(CO)cc1,-0.566 (inactive),0.126,5.37 (inactive),0.82 (inactive),2.38 (inactive),0.401 (inactive),-0.317,1.71 (inactive),-1.73 (inactive),-1.05
COC(=O)[C@@]1(Cc2ccc(OC)cc2)[C@H]2c3cc(C(=O)N(C)C)n(Cc4ccc(Cl)c(C(F)(F)F)c4)c3C[C@H]2CN1C(=O)c1ccccc1,-1.4 (inactive),0.357,7.57 (inactive),1.42 (inactive),1.01 (inactive),1.21 (inactive),-0.264,1.19 (inactive),-0.227 (inactive),1.57
COC(=O)c1c2oc(c1C(=O)OC)C(=O)N(Cc1ccccc1)Cc1cn(nn1)C[C@H](Cc1ccccc1)NC(=O)N[C@H](CO)CC2,0.959 (inactive),-0.0942,1.67 (inactive),0.393 (inactive),-0.252 (inactive),0.213 (inactive),1.18,-1.13 (inactive),1.06 (inactive),-0.397
COc1ccc([Si](C)(C)[C@@H]2[C@@H](CC(=O)N3Cc4ccccc4C[C@H]3CO)O[C@]3(C(=O)N(Cc4cccc(N5C(=O)c6cccc7cccc5c67)c4)c4ccccc43)[C@H]2C)cc1,-0.721 (inactive),-0.0601,2.4 (inactive),0.963 (inactive),-0.369 (inactive),0.376 (inactive),0.015,-0.579 (inactive),0.668 (inactive),2.34
